In ChEMBL document CHEMBL4513216, “Probing the Open Global Health Chemical Diversity Library for Multistage-Active Starting Points for Next-Generation Antimalarials” (ACS Infect Dis, 2020) one finds INHIBITION data, which are given here for 29 molecules.

Hit rate of the full screen: of about 69,000 compounds, about 8,600 (12%) showed an effect of 50% or more. What follows is part of a selection rich in strong results, with near analogues and random picks from the rest.

The assay concerns Plasmodium berghei. Description: Screen against P. berghei liver stage (PbLuc), transformed with Luciferase, at 10uM. Format: functional, HepG2. The note with it: tested at 10 uM.
As to `O=S(=O)(Cc1ccccc1)NCc1ccco1`, the INHIBITION turned out to be 11.5%.

Consider `CC1CN(CC(=O)Nc2ccncc2)CCN1c1nccs1` (centres undefined), for which the INHIBITION was 21.6%.

Turning to `Cc1nc(CNC(=O)c2cc(Cn3ccnc3C(C)C)[nH]n2)sc1C`, the INHIBITION is on record as 37.9%.

Turning to `Cc1ccc(NC2CCN(C(=O)CCc3ccsc3)CC2)nn1`, the INHIBITION worked out at -59.4%.

For `CCCn1c(C)cc(C(=O)CN2C(=O)c3ccccc3CS2(=O)=O)c1C`, the INHIBITION is 31.8%.

On to `CC(C)CNC(=O)CNC(=O)NC(c1nccs1)C1CC1` (centres undefined), for which the INHIBITION was found to be 8.59%.

On to `Cc1noc(CNC(=O)NCC2(C)CCCc3ccccc32)n1` (centres undefined), for which the INHIBITION is 6.29%.

Turning to `CC(C)CN1C[C@@H]2CN(C(=O)[C@H]3CCCO3)C[C@@H]2C1=O`, the INHIBITION is reported as 17.4%.

With `Cn1nc(CN2CCOCC2)c2c1CN(Cc1ccsc1)C2`, the INHIBITION is 8.03%.

Take `CSC1(CNc2ncc(Br)cn2)CCOCC1`: the INHIBITION is given as 45.7%.

Regarding `CC(C(=O)NCc1ccnc(N2CCCC2)c1)n1cccn1` (centres undefined), the INHIBITION is 13.275%.

Consider `CCc1nc(CN(C(C)=O)C2CCN(CCc3cccs3)C2)no1` (centres undefined), for which the INHIBITION worked out at 36.1%.

As for `CN(Cc1cccc(CCN)c1)Cc1cccc2ncccc12`, the INHIBITION is given as 20.3%.

With `O=C(NCC1CCC2(CC1)OCCO2)c1ccncc1F`, the INHIBITION came to 57.7%.

As for `Cc1ccc(CN2CCCn3nnc(COCCN(C)C)c3C2)s1`, the INHIBITION is on record as 54.8%.

Take `Cc1cc(C)n(-c2cncc(N3CCN(C(=O)CN(C)C)CC3)n2)n1`: the INHIBITION came to 52.6%.

`O=C(CN1CCCC1Cn1cncn1)NCCOc1ccc(F)cc1` (centres undefined): the INHIBITION is on record as 42.9%.

With `Cc1ccc(C)c(C(=O)CN2C(=O)c3ccccc3CS2(=O)=O)c1`, the INHIBITION is given as 56.8%.

With `Cc1ccc(N2CCC3(CCN(Cc4csc(C)n4)CC3)CC2)nn1`, the INHIBITION is 58.7%.

In the case of `CN(C)C(=O)c1cn[nH]c1C1(C)CCCN(Cc2ccccn2)C1` (centres undefined), the INHIBITION amounted to 40%.

With `CC(C)N(C(=O)Cn1nnnc1CCc1ccccc1)C(C)C`, the INHIBITION is recorded as 37.7%.

Consider `CCc1noc(C2CCCCN2C(=O)c2ccc3c(c2)OCO3)n1` (centres undefined), for which the INHIBITION is 7.66%.

Consider `OC1COCCN(Cc2cc(-c3ccccc3OC(F)(F)F)no2)C1` (centres undefined), for which the INHIBITION is recorded as -26.1%.

`COCCC(=O)N1C[C@@H]2CC[C@H]1CN(C1Cc3ccccc3C1)C2`: the INHIBITION is on record as -20.6%.

For the molecule `Cc1nc(COCC2CN(C(N)=O)Cc3nccn3C2)cs1` (centres undefined), the INHIBITION stood at 40.5%.

`c1c(CN2CCOCC2)nc2n1CCN(CC1CC1)C2`: the INHIBITION came out at 23.6%.

On to `CCOc1ccc2[nH]c(=O)c(CN3CCC(n4cnnc4)CC3)cc2c1`, for which the INHIBITION is listed as 43.4%.

As for `O=C1CCC2(CCC(NC3CCOC3)CC2)N1Cc1ccncc1` (centres undefined), the INHIBITION amounted to 3.81%.

`NCCc1nc(N[C@@H](CO)c2ccccc2)c2ccccc2n1`: the INHIBITION is given as 31.9%.
